WT yeast gro inh: growth inhibition of WT yeast, mitochondrial fusion screen; mitochondrial fusion phenotypic screen, WT strain; inhibition, % at 10 µM; 190,000 tested, 2.1% active; AID 1362; in the data active means inhibition above about 58%; tested in S. cerevisiae
L major viab: Leishmania major promastigote growth inhibition; 200,000 tested, 9% active; inhibition, % at 10 µM; AID 1063; Leishmania major promastigotes, resazurin fluorescence viability; in the data active means inhibition above about 50%;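 further: promastigotes grown with compound for 44 hours at 28 °C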
CHOP inhibitor: inhibitors of CHOP induction in ER stress response; inhibition, % at 10 µM; CHO-K1 CHOP-promoter luciferase, tunicamycin-induced, 15-18 h; AID 2732; 220,000 tested, 3.8% active;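 active means compounds that reduced the stress-induced luciferase reporter signal by more than about 70% of percent inhibition, limit read from the data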;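 further: 0% = tunicamycin plus vehicle and 100% = wells without tunicamycin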
Arbovirus anti: arbovirus infection inhibition | arbovirus infection cell-based antiviral screen | inhibition, % at 10 µM | 200,000 tested, 0.37% active; in the data active means inhibition above about 30%
An asterisk follows results filed as active; / = not tested or not shown. Rows were chosen to be rich in hits. Some 12% of all compounds tested hit in one or more screens of this group.

SMILES	WT yeast gro inh	L major viab	CHOP inhibitor	Arbovirus anti
Cc1cc2n(n1)C(c1ccc3c(c1)OCO3)Nc1c(C)cccc1-2 (stereo not given)	1	99*	26	12
COC(=O)COc1ccc(S(=O)(=O)NC2CCCCCC2)cc1	0	8	-26	-4
CSCCC(NS(=O)(=O)/C=C/c1ccccc1)C(=O)O (stereo not given)	-7	-2	-20	15
CCOc1ccc(S(=O)(=O)Nc2cc(S(=O)(=O)N(CC)CC)ccc2N2CCCC2)cc1	11	95*	36	-5
CC(=O)N1CCN(c2nc3cc4c(cc3nc2NS(=O)(=O)c2ccccc2)OCCO4)CC1	8	6	-21	2
COc1ccc(Cn2c(C(C)C)nc3sc4ccccc4c(=O)c3c2=O)cc1	/	/	79*	/
COc1ccc(/C=N/OCC(=O)Nc2cc(C)on2)cc1OC	-5	-2	-2	2
COc1cccc(CC2(CO)CCCN(Cc3cn[nH]c3-c3cc(C)ccc3C)C2)c1 (stereo not given)	1	18	-14	-5
CC(C)c1ccccc1NC(=S)NN(Cc1ccccc1)c1ccccc1	62*	54*	54	-16
COC(=O)Nc1ccc(S(=O)(=O)Nc2ccc(O)cc2)cc1	-2	-2	78*	-2
CC(=O)N1CCc2ccc(S(=O)(=O)N3CC(C)OC(C)C3)cc21 (stereo not given)	3	3	-10	5
CCCN1C/C(=C/c2ccc3c(c2)OCO3)C(=O)/C(=C/c2ccc3c(c2)OCO3)C1	3	100*	97*	-34
Cc1ccc(C(=O)Nc2nnc(SCC(=O)N3CCCc4ccccc43)s2)cc1	41	-6	59	9
COc1ccc(CN2CCN(C(=O)C3CCC(CNS(=O)(=O)c4ccccc4)CC3)CC2)c(OC)c1OC (stereo not given)	4	4	21	4
Clc1ccc(OCCOCCN2CCCCC2)c(Br)c1	44	100*	-21	-16
C#CCSc1ncc(S(=O)(=O)c2ccccc2)c(=O)[nH]1	-4	-6	15	30*
O=C(Nc1cccc(-c2nnc(-c3ccco3)o2)c1)C(c1ccccc1)c1ccccc1	29	100*	54	4
CCOC(=O)C1=C(C)NC(C)=C(C(=O)OCC)C1C(=O)OCC(=O)N(CC)C1CCS(=O)(=O)C1 (stereo not given)	9	-2	0	-1
O=C(CSc1nnc(-c2ccccc2NC(=O)c2ccccc2)o1)OC1CCCCC1	/	-7	/	/
COCc1cc(C)nc(NC2CCCCC2)c1C#N	/	-3	82*	-7
CCCNC(=O)COC(=O)c1ccc(OCC(=O)Nc2ccccc2OC)c(OC)c1	-2	-6	-4	5
Cc1ccc(C(C)C)c(OCC(O)CN2CCN(CCO)CC2)c1 (stereo not given)	-20	1	12	-6
CC(C)C(C)NC(=O)COc1ccc(S(=O)(=O)N2CCOCC2)cc1[N+](=O)[O-] (stereo not given)	-14	49	19	9
COc1ccccc1NC(=O)c1ccc(NC(=O)CSc2n[nH]c(N)n2)cc1	-8	65*	17	-3
COc1ccc(Cl)cc1Nc1nc(NCCO)nc(N2CCCC2)n1	10	16	74*	-4
SMILES	WT yeast gro inh	L major viab	CHOP inhibitor	Arbovirus anti
Cc1nn(-c2ccc3ccccc3c2)c(=O)c2ccccc12	3	-1	-21	-2
Cc1oc2c(CN(C)C)c(O)ccc2c(=O)c1-c1ccc2ccccc2n1	10	76*	10	8
CCC(=O)Nc1sc(Cc2ccccc2)c(C)c1C(N)=O	74*	-2	16	-3
CC(=O)n1cc([C@H]2C=C(C(=O)N3CCN(Cc4ccc5c(c4)OCO5)CC3)O[C@@H](OCc3ccc(CO)cc3)C2)c2ccccc21	4	76*	51	-8
O=C(NC(=S)N(CCc1ccccc1)CCc1ccccc1)c1ccco1	62	95*	-12	-20
O=C(NC1CCCC1)C(c1ccc(Cl)cc1)N1CCc2ccccc21 (stereo not given)	18	7	52	2
Cc1ccc(NC(=O)NCc2ccccn2)cc1	-6	-5	-10	0
Cc1ncc([N+](=O)[O-])n1Cc1ccc(F)cc1	7	44	26	2
Cc1cc(SCC(=O)N/N=C/c2ccc(O)cc2O)c(C)cc1Br	-12	100*	88*	-15
N#CC1(c2ccccc2)CCCN1C(=O)c1ccc(Br)o1 (stereo not given)	9	4	18	0
Cc1ccc(C)c(NC(=S)N(Cc2ccc(Cl)cc2)Cc2ccc(C(=O)O)cc2)c1	-4	-2	16	19
C=CCN(C(=O)CNC(=O)c1cccs1)C(C(=O)NC1CCCCC1)c1cccnc1 (stereo not given)	-14	-6	-8	7
O=C(CN(CC1CCCO1)C(=O)CNS(=O)(=O)c1ccc(Cl)cc1)NCC1CCCO1 (stereo not given)	-4	-4	24	3

Screening results deposited in PubChem BioAssay by several laboratories.
